Experimental data published in the supplement of paper PMC8728848.
About 410 targets per protein were measured; listed, in parts, are those with the strongest signals and a random draw of the rest.

Key:
Test in all cases: glycan array binding signal (z-score within array); higher = stronger binding
Conditions in all cases: glycan notation: IUPAC condensed, linker removed
[1] = target: Fuc(a1-2)Gal(b1-3)GlcNAc(b1-3)Gal(b1-4)Glc
Method in brief: (§1)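 Columns mapping to the same glycan were averaged after glycan names were converted to IUPAC-condensed notation. The data come from 3228 arrays in the Consortium for Functional Glycomics database, limited to those with an available protein sequence. Binding is reported as a within-array Z-score averaged across arrays of one protein sequence and across linkers.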

[2] = target: Fuc(a1-2)Gal(b1-3)GlcNAc(b1-3)[Gal(b1-4)GlcNAc(b1-6)]Gal(b1-4)Glc
Method in brief: as §1

[3] = target: Fuc(a1-2)Gal(b1-3)[Fuc(a1-4)]GlcNAc(b1-2)Man(a1-3)[Fuc(a1-2)Gal(b1-3)[Fuc(a1-4)]GlcNAc(b1-2)Man(a1-6)]Man(b1-4)GlcNAc(b1-4)GlcNAc
Method in brief: as §1

Fuc(a1-2)Gal(b1-4)Glc6S = target: Fuc(a1-2)Gal(b1-4)Glc6S
Method in brief: as §1

[4] = target: Fuc(a1-2)Gal(b1-4)[Fuc(a1-3)]GlcNAc(b1-2)Man(a1-3)[Fuc(a1-2)Gal(b1-4)[Fuc(a1-3)]GlcNAc(b1-2)Man(a1-6)]Man(b1-4)GlcNAc(b1-4)GlcNAc
Method in brief: as §1

[5] = target: Fuc(a1-2)Gal(b1-4)[Fuc(a1-3)]GlcNAc(b1-2)[Fuc(a1-2)Gal(b1-4)[Fuc(a1-3)]GlcNAc(b1-4)]Man(a1-3)[Fuc(a1-2)Gal(b1-4)[Fuc(a1-3)]GlcNAc(b1-2)Man(a1-6)]Man(b1-4)GlcNAc(b1-4)GlcNAc
Method in brief: as §1

[6] = target: Fuc(a1-2)[Gal(a1-3)]Gal(b1-3)GlcNAc(b1-2)Man(a1-3)[Fuc(a1-2)[Gal(a1-3)]Gal(b1-3)GlcNAc(b1-2)Man(a1-6)]Man(b1-4)GlcNAc(b1-4)[Fuc(a1-6)]GlcNAc
Method in brief: as §1

[7] = target: Fuc(a1-2)[GalNAc(a1-3)]Gal
Method in brief: as §1

[8] = target: Gal(a1-3)Gal(b1-4)GlcNAc(b1-3)GalNAc
Method in brief: as §1

[9] = target: Gal(b1-3)GalNAc(b1-3)Gal(a1-4)Gal(b1-4)Glc
Method in brief: as §1

[10] = target: Gal(b1-3)GalNAc(b1-4)[Neu5Ac(a2-3)]Gal(b1-4)Glc
Method in brief: as §1

[11] = target: Gal(b1-3)GlcNAc(b1-3)Gal(b1-4)GlcNAc(b1-6)[Gal(b1-3)GlcNAc(b1-3)]Gal(b1-4)Glc
Method in brief: as §1

[12] = target: Gal(b1-3)GlcNAc(b1-6)Gal(b1-4)GlcNAc
Method in brief: as §1

[13] = target: Gal(b1-3)[Neu5Ac(b2-6)]GalNAc
Method in brief: as §1

Gal(b1-4)GlcNAc = target: Gal(b1-4)GlcNAc
Method in brief: as §1

Gal3S(b1-4)Glc6S = target: Gal3S(b1-4)Glc6S
Method in brief: as §1

Gal6S(b1-3)GlcNAc6S = target: Gal6S(b1-3)GlcNAc6S
Method in brief: as §1

GlcA(b1-3)GlcNAc = target: GlcA(b1-3)GlcNAc
Method in brief: as §1

[14] = target: GlcNAc(a1-4)Gal(b1-4)GlcNAc(b1-3)Gal(b1-4)GlcNAc
Method in brief: as §1

[15] = target: GlcNAc(b1-2)Gal(b1-3)GalNAc
Method in brief: as §1

[16] = target: GlcNAc(b1-3)Gal(b1-3)GalNAc
Method in brief: as §1

[17] = target: GlcNAc(b1-3)Gal(b1-4)GlcNAc
Method in brief: as §1

[18] = target: Man(a1-2)Man(a1-6)[Man(a1-3)]Man(a1-6)[Man(a1-2)Man(a1-2)Man(a1-3)]Man(b1-4)GlcNAc(b1-4)GlcNAc
Method in brief: as §1

Neu5Ac(a2-3)Gal = target: Neu5Ac(a2-3)Gal
Method in brief: as §1

[19] = target: Neu5Ac(a2-3)Gal(b1-3)GalNAc(b1-4)[Neu5Ac(a2-3)]Gal(b1-4)Glc
Method in brief: as §1

[20] = target: Neu5Ac(a2-3)Gal(b1-3)[Fuc(a1-4)]GlcNAc(b1-3)Gal(b1-3)[Fuc(a1-4)]GlcNAc
Method in brief: as §1

[21] = target: Neu5Ac(a2-3)Gal(b1-4)GlcNAc(b1-3)Gal
Method in brief: as §1

[22] = target: Neu5Ac(a2-3)Gal(b1-4)GlcNAc(b1-6)[Gal(b1-3)]GalNAc
Method in brief: as §1

[23] = target: Neu5Ac(a2-3)Gal(b1-4)[Fuc(a1-3)]GlcNAc(b1-3)Gal(b1-4)GlcNAc
Method in brief: as §1

[24] = target: Neu5Ac(a2-6)Gal(b1-4)GlcNAc(b1-2)Man(a1-3)[Neu5Ac(a2-6)Gal(b1-4)GlcNAc(b1-2)Man(a1-6)]Man(b1-4)GlcNAc(b1-4)GlcNAc
Method in brief: as §1

[25] = target: Neu5Ac(a2-8)Neu5Ac(a2-3)Gal(b1-3)GalNAc(b1-4)[Neu5Ac(a2-8)Neu5Ac(a2-3)]Gal(b1-4)Glc
Method in brief: as §1

Neu5Ac(b2-6)GalNAc = target: Neu5Ac(b2-6)GalNAc
Method in brief: as §1

[26] = target: Neu5Gc(a2-3)Gal(b1-3)GlcNAc
Method in brief: as §1

[27] = target: Neu5Gc(a2-3)Gal(b1-4)GlcNAc
Method in brief: as §1

[28] = target: Neu5Gc(b2-6)Gal(b1-4)GlcNAc
Method in brief: as §1

B1: MFG-E8 (Homo sapiens), Q08431 (protein)
chain: MPRPRLLAALCGALLCAPSLLVALDICSKNPCHNGGLCEEISQEVRGDVFPSYTCTCLKGYAGNHCETKCVEPLGLENGNIANSQIAASSVRVTFLGLQHWVPELARLNRAGMVNAWTPSSNDDNPWIQVNLLRRMWVTGVVTQGASRLASHEYLKAFKVAYSLNGHEFDFIHDVNKKHKEFVGNWNKNAVHVNLFETPVEAQYVRLYPTSCHTACTLRFELLGCELNGCANPLGLKNNSIPDKQITASSSYKTWGLHLFSWNPSYARLDKQGNFNAWVAGSYGNDQWLQVDLGSSKEVTGIITQGARNFGSVQFVASYKVAYSNDSANWTEYQDPRTGSSKIFPGNWDNHSHKKNLFETPILARYVRILPVAWHNRIALRLELLGC
[1]
  glycan array binding signal (z-score): -0.126
[2]
  glycan array binding signal (z-score): -0.539
[3]
  glycan array binding signal (z-score): 2.2
Fuc(a1-2)Gal(b1-4)Glc6S
  glycan array binding signal (z-score): -0.507
[4]
  glycan array binding signal (z-score): 2.88
[5]
  glycan array binding signal (z-score): 2.94
[6]
  glycan array binding signal (z-score): -0.115
[7]
  glycan array binding signal (z-score): -0.746
[8]
  glycan array binding signal (z-score): -0.233
[9]
  glycan array binding signal (z-score): -0.572
[10]
  glycan array binding signal (z-score): -0.7
[11]
  glycan array binding signal (z-score): 2.38
[12]
  glycan array binding signal (z-score): -0.672
[13]
  glycan array binding signal (z-score): 0.07
Gal(b1-4)GlcNAc
  glycan array binding signal (z-score): -0.753
Gal3S(b1-4)Glc6S
  glycan array binding signal (z-score): 6.38
Gal6S(b1-3)GlcNAc6S
  glycan array binding signal (z-score): 3.63
GlcA(b1-3)GlcNAc
  glycan array binding signal (z-score): 0.43
[14]
  glycan array binding signal (z-score): 3.21
[15]
  glycan array binding signal (z-score): -0.68
[16]
  glycan array binding signal (z-score): 0.268
[17]
  glycan array binding signal (z-score): -0.62
[18]
  glycan array binding signal (z-score): 2.16
Neu5Ac(a2-3)Gal
  glycan array binding signal (z-score): -0.156
[19]
  glycan array binding signal (z-score): 1.61
[20]
  glycan array binding signal (z-score): 1.24
[21]
  glycan array binding signal (z-score): 0.052
[22]
  glycan array binding signal (z-score): -0.167
[23]
  glycan array binding signal (z-score): -0.126
[24]
  glycan array binding signal (z-score): 1.09
[25]
  glycan array binding signal (z-score): -0.776
Neu5Ac(b2-6)GalNAc
  glycan array binding signal (z-score): 1.84
[26]
  glycan array binding signal (z-score): -0.636
[27]
  glycan array binding signal (z-score): 1
[28]
  glycan array binding signal (z-score): -0.408
